Experimental findings from PubChem BioAssay (Tox21) are described below.

Structures are written as SMILES. Inconclusive results are not listed. A call without a number means that no potency is given here. Active and inactive are the calls of the source. The call rests on the fitted dose curve; in most records, active means well fitted cell-killing curve with a large enough effect in the repeat runs; inconclusive means weak or mixed curves, or effect the other way; inactive means no such curve, though single readings can be large or run the other way.

The nature of this test: qHTS assay to identify small molecule agonists of the farnesoid-X-receptor (FXR) signaling pathway - cell viability counter screen (AID 743218). Further: nearly all actives have a fitted effect of over 45% in size. As to conditions: FXR-bla HEK293T viability, CellTiter-Glo luminescence, 16 h; series mostly up to 62.6 µM. The source says: U.S. Tox21 Program National Center for Advancing Translational Sciences [NCATS] NIH Chemical Genomics Center [NCGC] U.S. Environmental Protection Agency [EPA] National Institutes of Environmental Health Sciences [NIEHS] National Toxicology Program [NTP] U.S. Food and Drug Administration [FDA] Tox21 Assay Overview: The farnesoid-X-receptor (FXR), a nuclear hormone receptor, is highly expressed in liver, intestine, kidney and adrenal cortex. Natural ligands of FXR are the bile acids (Cholic acid, Chenodeoxy cholic acid etc). FXR is an important regulator of diverse metabolic pathways, including the bile acid homeostasis, lipid and glucose metabolisms. FXR regulates the expression of target genes by binding either as a monomer or as a heterodimer with the retinoid X receptor (RXR). Numerous studies have reported that FXR exerts protective function during cholestasis, diabetes, liver regeneration, and cancer. To identify compounds that activate FXR signaling, GeneBLAzer FXR-UAS-bla HEK 293T cell line (Invitrogen, Carlsbad, CA) containing a beta-lactamase reporter gene under the control of a UAS response element was used to screen the Tox21 10K compound library. The cytotoxicity of the Tox21 compound library against the FXR-bla cell line was tested in parallel by measuring the cell viability using CellTiter-Glo assay in the same wells.
Tox21 Assay Protocol Summary: FXR-bla cells were dispensed at 5000 cells/5uL/well in 1536-well black wall/clear bottom plates using a Multidrop Combi (Thermo Fisher Scientific, Waltham, MA) dispenser. After the assay plates were incubated at 37 C and 5% CO2 for 5 h, 23 nL of compounds dissolved in DMSO, positive controls or DMSO only was transferred to the assay plate by a Pintool station (Kalypsys, San Diego, CA). The assay plates were incubated at 37C for 16 h. After 1 uL of LiveBLAzerTM B/G FRET substrate was added using a Bioraptr Flying Reagent Dispenser (FRD) workstation (Beckman Coulter, Indianapolis, IN), the plates were incubated at room temperature for 2 h, and fluorescence intensity was measured by an Envision plate reader (PerkinElmer, Shelton, CT). For cell viability readout that measures cytotoxicity, 4uL/well of CellTiter-Glo reagent was added into the assay plates using a Bioraptr FRD. After 30 min incubation at room temperature, the luminescence intensity in the plates was measured using a ViewLux plate reader (PerkinElmer).
As for `NC(N)=N/N=C/c1c(Cl)cccc1Cl`, the Potency result was “inactive”.

`CC(C)(Oc1ccc(Cl)cc1)C(=O)OCCCOC(=O)C(C)(C)Oc1ccc(Cl)cc1`: the Potency result is “inactive”. On the same count and under the same terms, the same measure for `c1ccc(CNCc2ccccc2)cc1`: “inactive”. Turning to `CC(C)c1ccc2c(C(C)C)cc(C(C)C)c(S(=O)(=O)O)c2c1`, the Potency entry is “inactive”. In the case of `CCOc1ccc(NC(=O)CC(C)=O)cc1`, the Potency result was “inactive”.

Take `CCCCOc1cc(C(=O)OCCN(CC)CC)ccc1N`: the Potency entry is “inactive”.

Take `CCCCOC(=O)/C=C\C(=O)OCCCC`: the Potency result was “inactive”. Same read-out and setting: for `O=C(O)/C=C/c1cnc[nH]1` the value was “inactive”.

For the molecule `NCc1ccccc1`, the Potency result is “inactive”. The same measure, in the same setting: the same measure for `CCCC[C@H]1CN(CC2CCOCC2)C(=O)OC12CCN(C1(C)CCN(C(=O)c3c(C)ncnc3C)CC1)CC2`: “inactive”. Still for that read-out and setting: the same measure for `CC(C)CCCCCCOC(=O)c1ccc(C(=O)OCCCCCCC(C)C)c(C(=O)OCCCCCCC(C)C)c1`: “inactive”; for `COC(=O)C(C)=O`: “inactive”. On the same count and under the same terms, for `CC(C)(C)c1cc(O)c(C(C)(C)C)cc1O` the value was “inactive”; for `Nc1nc(CC(=O)O)cs1`, “inactive”; for `FC(F)(F)C(F)(F)C(F)(F)C(F)(F)C(F)(F)C(F)(F)CCI`, “inactive”. In the case of `Oc1ccc(Sc2ccc(O)cc2)cc1`, the Potency entry was “inactive”. In the case of `N#CCc1cccc(C(F)(F)F)c1`, the Potency result is “inactive”. On the same count and under the same terms, the same measure for `CCCCCCCCN(C)C`: “inactive”; for `C#CCOC(=O)[C@@H](C)Oc1ccc(Oc2ncc(Cl)cc2F)cc1`: “inactive”. Take `CC1=CCC(C(C)C)C=C1` (stereo not given): the Potency result was “inactive”. As to `Cc1cc(NC(=O)C(=O)O)cc(C)c1Oc1ccc(O)c2c1CCC2`, the Potency entry was “inactive”.

Regarding `CNS(=O)(=O)Cc1ccc2[nH]cc(CCN(C)C)c2c1`, the Potency entry was “inactive”.

Regarding `O=[N+]([O-])c1cc[n+]([O-])cc1`, the Potency entry is “inactive”. Regarding `NCCCOCCOCCOCCCN`, the Potency result was “inactive”. Still for that read-out and setting: the same measure for `CN(C)CC[C@@H](c1ccc(Br)cc1)c1ccccn1`: “inactive”. The same measure, in the same setting: the same measure for `CCN(CC)CCc1nc(-c2ccccc2)no1`: “inactive”. In the case of `NC[C@H]1O[C@H](O[C@H]2[C@H](O)[C@@H](O[C@H]3O[C@H](CO)[C@@H](O)[C@H](N)[C@H]3O)[C@H](N)C[C@@H]2N)[C@H](O)[C@@H](O)[C@@H]1O`, the viability change, negative = cytotoxic is 5.82% [at 5.95 µM] (inactive). On to `O=C(O)Cc1sc(-c2ccccc2)nc1-c1ccc(Cl)cc1`, for which the Potency entry was “inactive”. The same measure, in the same setting: for `O=S1(=O)N=C(O)c2ccccc21` the value was “inactive”; for `NC(=S)N/N=C/c1cccnc1`, “inactive”. Still for that read-out and setting: for `O=CNc1ccccc1` the value was “inactive”. The same measure, in the same setting: the same measure for `CCCCCCCCCO`: “inactive”. In the case of `O=C(O)Cn1c(C(=O)Nc2nc(-c3ccccc3Cl)cs2)cc2ccccc21`, the Potency entry was “inactive”. The same measure, in the same setting: for `Cn1c(NCCN(CCO)CCCc2ccc([N+](=O)[O-])cc2)cc(=O)n(C)c1=O` the value was “inactive”.

Regarding `CN1CCC[C@@H]1c1cccnc1`, the Potency entry is “inactive”.

As for `CC(=O)CC(=O)c1ccccc1`, the Potency entry was “inactive”. With `COc1cc(C(C)(C)C)c(O)c(C(C)(C)C)c1`, the Potency entry was “inactive”. The same measure, in the same setting: for `COCCOCCOCCOCCOC` the value was “inactive”.

`CC(=O)/C(C)=C/C1C(C)=CCCC1(C)C` (stereo not given): the Potency result was “inactive”. Same read-out and setting: for `CC(=O)NCCCS(=O)(=O)O` the value was “inactive”.
